Data as given in the supplement of paper PMC11732987, “Enantioselective OTUD7B fragment discovery through chemoproteomics screening and high-throughput optimisation” (Communications Chemistry, 2025).
Values without a mark were called inactive.

What was measured:
Assay in all cases: log2 ratio of Biotin-Ahx-Ub-VS probe labelling (fragment/DMSO); higher = less target engagement (more negative = stronger competition), active = hit call of the paper (q ≤ 0.05, log2 ratio ≤ -1)
Conditions in all cases: compound concentration: 200 uM; treatment time: 3 h
USP42 = molecular target: T1, USP42 (UniProt Q9H9J4)
T1 sequence (whole entry): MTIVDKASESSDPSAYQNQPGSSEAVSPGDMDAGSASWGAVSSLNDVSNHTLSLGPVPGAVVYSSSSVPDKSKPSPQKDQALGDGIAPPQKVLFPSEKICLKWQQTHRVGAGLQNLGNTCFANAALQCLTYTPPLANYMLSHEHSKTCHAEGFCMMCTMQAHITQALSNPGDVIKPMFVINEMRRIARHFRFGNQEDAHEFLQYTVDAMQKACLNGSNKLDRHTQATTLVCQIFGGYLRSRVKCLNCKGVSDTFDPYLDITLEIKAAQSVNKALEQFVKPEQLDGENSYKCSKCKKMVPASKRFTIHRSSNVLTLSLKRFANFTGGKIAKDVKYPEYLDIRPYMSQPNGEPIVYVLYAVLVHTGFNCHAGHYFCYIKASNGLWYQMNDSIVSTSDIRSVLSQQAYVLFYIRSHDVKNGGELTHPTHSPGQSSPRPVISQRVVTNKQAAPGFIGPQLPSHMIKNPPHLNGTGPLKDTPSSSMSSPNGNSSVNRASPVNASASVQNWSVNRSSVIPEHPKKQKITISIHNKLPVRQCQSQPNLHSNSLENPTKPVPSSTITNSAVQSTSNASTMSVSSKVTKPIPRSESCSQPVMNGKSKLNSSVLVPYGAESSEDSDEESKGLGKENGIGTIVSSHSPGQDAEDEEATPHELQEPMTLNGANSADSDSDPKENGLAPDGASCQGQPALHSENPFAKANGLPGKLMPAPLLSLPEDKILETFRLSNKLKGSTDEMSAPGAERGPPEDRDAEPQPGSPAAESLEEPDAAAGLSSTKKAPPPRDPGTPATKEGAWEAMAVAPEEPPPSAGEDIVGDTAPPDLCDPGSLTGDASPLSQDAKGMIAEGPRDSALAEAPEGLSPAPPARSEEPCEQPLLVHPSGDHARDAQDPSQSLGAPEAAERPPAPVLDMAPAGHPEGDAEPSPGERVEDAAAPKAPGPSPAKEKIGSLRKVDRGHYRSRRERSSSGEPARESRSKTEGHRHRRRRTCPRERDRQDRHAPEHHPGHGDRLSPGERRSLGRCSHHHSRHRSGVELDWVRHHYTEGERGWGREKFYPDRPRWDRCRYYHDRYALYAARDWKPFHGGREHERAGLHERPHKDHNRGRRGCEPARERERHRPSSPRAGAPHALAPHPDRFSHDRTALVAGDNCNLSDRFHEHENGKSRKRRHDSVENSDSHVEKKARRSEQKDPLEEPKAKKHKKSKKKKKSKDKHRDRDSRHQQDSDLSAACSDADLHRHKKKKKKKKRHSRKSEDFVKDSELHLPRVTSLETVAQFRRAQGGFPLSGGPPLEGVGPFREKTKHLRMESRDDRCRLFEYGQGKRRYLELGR
Summary of the method: (§1)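 The table lists average log2 ratios of fragment over vehicle, from an unpaired t-test on global-median-normalised Spectronaut label-free quantities. Proteins with ≥2 unique peptides were used. Samples were HEK293T lysate (495 µg) treated in triplicate with fragment at 200 µM or vehicle for 3 h, then with Biotin-Ahx-Ub-VS (0.5 µM final) for 1 h, with labelled DUBs NeutrAvidin-enriched and run by diaPASEF LC-MS/MS.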

USP46 = USP46 (UniProt P62068)
Summary of the method: as §1

USP47 = molecular target: T2, USP47 (UniProt Q96K76)
T2 sequence (whole entry): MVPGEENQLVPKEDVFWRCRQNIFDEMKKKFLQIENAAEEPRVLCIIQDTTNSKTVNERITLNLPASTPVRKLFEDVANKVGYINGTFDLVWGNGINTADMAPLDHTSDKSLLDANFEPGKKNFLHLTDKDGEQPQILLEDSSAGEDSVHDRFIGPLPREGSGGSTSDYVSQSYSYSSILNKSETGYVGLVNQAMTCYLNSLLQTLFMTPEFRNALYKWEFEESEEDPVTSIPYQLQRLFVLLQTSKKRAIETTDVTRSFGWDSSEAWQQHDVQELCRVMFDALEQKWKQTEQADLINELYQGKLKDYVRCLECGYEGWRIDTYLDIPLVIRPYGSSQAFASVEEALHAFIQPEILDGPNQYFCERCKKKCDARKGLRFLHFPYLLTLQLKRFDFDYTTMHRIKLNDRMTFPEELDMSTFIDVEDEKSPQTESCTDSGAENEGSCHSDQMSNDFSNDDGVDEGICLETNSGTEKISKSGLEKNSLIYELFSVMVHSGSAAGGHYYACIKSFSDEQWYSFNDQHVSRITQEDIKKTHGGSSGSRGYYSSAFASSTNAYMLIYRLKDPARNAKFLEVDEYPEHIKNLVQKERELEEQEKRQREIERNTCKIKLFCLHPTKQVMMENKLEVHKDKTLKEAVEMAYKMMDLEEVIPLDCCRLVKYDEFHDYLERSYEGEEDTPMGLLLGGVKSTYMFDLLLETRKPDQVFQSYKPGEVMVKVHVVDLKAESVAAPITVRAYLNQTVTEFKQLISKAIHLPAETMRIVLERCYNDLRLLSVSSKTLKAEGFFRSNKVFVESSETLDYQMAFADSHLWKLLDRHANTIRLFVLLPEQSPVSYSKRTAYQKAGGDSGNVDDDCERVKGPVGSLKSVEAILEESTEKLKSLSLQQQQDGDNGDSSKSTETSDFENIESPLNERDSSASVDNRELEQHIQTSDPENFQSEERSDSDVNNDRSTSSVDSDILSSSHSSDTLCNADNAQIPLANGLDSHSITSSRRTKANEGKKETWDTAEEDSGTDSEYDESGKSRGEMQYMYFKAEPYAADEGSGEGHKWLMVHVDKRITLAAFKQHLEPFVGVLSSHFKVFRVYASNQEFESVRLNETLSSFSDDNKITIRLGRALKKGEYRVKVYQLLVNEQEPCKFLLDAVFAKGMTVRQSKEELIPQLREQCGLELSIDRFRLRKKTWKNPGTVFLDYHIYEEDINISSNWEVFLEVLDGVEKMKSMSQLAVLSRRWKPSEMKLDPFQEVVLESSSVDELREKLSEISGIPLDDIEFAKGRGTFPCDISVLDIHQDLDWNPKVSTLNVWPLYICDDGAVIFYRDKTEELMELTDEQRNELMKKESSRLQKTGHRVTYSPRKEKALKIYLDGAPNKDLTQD
Summary of the method: as §1

USP48 = molecular target: T3, USP48 (UniProt Q86UV5)
T3 sequence (whole entry): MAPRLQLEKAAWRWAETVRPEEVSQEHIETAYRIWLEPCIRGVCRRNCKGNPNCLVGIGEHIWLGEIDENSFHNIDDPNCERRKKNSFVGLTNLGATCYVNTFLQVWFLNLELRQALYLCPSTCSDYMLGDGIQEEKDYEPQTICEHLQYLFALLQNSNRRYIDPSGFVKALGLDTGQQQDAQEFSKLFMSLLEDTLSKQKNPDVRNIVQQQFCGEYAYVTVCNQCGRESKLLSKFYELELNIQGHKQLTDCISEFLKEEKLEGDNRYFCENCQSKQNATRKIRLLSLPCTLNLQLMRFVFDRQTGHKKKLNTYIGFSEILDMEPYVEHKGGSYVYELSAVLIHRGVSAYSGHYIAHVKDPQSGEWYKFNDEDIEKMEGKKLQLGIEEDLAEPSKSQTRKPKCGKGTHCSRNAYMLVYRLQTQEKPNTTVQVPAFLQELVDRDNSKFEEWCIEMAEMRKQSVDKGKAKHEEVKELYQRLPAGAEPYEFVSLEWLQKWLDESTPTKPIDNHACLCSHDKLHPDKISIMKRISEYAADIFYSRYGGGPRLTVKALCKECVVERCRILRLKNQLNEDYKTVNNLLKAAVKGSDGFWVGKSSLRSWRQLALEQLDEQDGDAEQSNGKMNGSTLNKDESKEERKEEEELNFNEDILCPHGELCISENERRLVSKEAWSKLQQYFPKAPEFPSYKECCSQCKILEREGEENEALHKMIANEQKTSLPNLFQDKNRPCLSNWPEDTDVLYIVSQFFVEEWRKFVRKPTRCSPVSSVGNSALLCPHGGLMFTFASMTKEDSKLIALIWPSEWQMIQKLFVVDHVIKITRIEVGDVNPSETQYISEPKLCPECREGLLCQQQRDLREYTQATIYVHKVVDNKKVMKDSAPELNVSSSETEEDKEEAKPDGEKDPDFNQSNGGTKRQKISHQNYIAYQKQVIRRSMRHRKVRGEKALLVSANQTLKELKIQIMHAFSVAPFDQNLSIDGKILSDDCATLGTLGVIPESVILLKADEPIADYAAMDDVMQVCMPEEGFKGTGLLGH
Summary of the method: as §1

USP5 = molecular target: T4, USP5 (UniProt P45974)
T4 sequence (whole entry): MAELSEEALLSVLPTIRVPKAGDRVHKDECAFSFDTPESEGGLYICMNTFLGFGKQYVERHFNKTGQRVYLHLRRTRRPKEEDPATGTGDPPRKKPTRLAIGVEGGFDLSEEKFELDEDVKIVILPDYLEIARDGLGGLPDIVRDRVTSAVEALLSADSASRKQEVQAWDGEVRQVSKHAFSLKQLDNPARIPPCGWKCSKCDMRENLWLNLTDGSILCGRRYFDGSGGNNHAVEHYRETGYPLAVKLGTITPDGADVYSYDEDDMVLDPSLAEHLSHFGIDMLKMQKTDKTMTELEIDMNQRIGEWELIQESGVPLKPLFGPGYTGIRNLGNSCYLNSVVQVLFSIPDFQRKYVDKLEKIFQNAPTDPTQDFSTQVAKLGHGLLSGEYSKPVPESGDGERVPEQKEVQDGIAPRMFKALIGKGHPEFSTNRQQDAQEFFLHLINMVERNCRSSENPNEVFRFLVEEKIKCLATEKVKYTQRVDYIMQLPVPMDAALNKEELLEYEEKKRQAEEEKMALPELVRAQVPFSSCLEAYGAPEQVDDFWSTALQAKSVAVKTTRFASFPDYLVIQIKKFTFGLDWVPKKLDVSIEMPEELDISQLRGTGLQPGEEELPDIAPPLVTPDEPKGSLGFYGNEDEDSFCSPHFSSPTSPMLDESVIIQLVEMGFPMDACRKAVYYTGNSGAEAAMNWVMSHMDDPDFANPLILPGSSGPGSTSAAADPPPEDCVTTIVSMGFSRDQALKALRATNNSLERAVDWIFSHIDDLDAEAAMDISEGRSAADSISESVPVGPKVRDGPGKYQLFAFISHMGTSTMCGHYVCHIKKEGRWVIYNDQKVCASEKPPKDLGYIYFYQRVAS
Summary of the method: as §1

USP54 = USP54 (UniProt Q70EL1)
Summary of the method: as §1

USP7 = USP7 (UniProt Q93009)
Summary of the method: as §1

USP8 = molecular target: T5, USP8 (UniProt P40818)
T5 sequence (whole entry): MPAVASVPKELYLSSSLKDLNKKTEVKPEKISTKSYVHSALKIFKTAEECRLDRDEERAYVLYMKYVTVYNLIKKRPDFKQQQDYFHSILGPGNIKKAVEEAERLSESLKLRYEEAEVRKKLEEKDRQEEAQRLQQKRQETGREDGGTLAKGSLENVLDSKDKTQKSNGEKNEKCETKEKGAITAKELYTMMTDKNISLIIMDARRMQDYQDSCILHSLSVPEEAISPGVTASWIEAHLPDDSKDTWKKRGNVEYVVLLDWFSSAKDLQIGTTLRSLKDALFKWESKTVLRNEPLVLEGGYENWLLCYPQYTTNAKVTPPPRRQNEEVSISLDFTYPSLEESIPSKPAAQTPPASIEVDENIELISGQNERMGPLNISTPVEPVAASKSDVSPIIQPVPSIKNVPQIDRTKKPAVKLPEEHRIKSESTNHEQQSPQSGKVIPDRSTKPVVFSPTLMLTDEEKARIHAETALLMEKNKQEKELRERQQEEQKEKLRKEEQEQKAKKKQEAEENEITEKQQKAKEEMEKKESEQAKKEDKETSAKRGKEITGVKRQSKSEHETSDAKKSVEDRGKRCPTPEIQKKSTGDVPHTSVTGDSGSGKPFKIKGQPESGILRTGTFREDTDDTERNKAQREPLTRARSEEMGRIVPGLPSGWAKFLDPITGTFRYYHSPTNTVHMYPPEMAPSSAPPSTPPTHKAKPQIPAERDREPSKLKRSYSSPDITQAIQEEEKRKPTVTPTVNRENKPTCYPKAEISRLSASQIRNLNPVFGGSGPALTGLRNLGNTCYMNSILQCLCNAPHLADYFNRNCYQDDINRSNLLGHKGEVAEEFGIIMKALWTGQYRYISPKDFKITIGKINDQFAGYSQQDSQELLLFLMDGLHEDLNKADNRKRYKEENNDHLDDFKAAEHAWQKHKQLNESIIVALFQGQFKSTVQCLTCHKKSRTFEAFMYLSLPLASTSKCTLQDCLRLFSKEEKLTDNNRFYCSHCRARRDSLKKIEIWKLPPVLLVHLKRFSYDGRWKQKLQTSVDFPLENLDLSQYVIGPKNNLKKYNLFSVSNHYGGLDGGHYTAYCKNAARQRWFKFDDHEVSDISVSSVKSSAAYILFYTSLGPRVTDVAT
Summary of the method: as §1

USP9X = USP9X (UniProt Q93008)
Summary of the method: as §1

UniProt O00487 = molecular target: UniProt O00487
Summary of the method: as §1

Sequence of USP46 (P62068 whole entry): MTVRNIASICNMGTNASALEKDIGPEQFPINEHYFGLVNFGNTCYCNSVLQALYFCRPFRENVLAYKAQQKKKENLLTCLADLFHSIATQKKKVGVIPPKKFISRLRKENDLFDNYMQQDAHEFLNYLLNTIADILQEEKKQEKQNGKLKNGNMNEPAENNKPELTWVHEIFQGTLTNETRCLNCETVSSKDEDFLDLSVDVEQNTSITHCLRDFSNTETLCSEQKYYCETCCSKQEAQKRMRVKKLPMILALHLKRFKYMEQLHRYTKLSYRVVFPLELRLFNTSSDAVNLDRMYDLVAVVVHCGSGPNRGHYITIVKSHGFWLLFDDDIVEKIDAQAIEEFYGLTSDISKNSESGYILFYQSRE
Sequence of USP9X (Q93008 whole entry): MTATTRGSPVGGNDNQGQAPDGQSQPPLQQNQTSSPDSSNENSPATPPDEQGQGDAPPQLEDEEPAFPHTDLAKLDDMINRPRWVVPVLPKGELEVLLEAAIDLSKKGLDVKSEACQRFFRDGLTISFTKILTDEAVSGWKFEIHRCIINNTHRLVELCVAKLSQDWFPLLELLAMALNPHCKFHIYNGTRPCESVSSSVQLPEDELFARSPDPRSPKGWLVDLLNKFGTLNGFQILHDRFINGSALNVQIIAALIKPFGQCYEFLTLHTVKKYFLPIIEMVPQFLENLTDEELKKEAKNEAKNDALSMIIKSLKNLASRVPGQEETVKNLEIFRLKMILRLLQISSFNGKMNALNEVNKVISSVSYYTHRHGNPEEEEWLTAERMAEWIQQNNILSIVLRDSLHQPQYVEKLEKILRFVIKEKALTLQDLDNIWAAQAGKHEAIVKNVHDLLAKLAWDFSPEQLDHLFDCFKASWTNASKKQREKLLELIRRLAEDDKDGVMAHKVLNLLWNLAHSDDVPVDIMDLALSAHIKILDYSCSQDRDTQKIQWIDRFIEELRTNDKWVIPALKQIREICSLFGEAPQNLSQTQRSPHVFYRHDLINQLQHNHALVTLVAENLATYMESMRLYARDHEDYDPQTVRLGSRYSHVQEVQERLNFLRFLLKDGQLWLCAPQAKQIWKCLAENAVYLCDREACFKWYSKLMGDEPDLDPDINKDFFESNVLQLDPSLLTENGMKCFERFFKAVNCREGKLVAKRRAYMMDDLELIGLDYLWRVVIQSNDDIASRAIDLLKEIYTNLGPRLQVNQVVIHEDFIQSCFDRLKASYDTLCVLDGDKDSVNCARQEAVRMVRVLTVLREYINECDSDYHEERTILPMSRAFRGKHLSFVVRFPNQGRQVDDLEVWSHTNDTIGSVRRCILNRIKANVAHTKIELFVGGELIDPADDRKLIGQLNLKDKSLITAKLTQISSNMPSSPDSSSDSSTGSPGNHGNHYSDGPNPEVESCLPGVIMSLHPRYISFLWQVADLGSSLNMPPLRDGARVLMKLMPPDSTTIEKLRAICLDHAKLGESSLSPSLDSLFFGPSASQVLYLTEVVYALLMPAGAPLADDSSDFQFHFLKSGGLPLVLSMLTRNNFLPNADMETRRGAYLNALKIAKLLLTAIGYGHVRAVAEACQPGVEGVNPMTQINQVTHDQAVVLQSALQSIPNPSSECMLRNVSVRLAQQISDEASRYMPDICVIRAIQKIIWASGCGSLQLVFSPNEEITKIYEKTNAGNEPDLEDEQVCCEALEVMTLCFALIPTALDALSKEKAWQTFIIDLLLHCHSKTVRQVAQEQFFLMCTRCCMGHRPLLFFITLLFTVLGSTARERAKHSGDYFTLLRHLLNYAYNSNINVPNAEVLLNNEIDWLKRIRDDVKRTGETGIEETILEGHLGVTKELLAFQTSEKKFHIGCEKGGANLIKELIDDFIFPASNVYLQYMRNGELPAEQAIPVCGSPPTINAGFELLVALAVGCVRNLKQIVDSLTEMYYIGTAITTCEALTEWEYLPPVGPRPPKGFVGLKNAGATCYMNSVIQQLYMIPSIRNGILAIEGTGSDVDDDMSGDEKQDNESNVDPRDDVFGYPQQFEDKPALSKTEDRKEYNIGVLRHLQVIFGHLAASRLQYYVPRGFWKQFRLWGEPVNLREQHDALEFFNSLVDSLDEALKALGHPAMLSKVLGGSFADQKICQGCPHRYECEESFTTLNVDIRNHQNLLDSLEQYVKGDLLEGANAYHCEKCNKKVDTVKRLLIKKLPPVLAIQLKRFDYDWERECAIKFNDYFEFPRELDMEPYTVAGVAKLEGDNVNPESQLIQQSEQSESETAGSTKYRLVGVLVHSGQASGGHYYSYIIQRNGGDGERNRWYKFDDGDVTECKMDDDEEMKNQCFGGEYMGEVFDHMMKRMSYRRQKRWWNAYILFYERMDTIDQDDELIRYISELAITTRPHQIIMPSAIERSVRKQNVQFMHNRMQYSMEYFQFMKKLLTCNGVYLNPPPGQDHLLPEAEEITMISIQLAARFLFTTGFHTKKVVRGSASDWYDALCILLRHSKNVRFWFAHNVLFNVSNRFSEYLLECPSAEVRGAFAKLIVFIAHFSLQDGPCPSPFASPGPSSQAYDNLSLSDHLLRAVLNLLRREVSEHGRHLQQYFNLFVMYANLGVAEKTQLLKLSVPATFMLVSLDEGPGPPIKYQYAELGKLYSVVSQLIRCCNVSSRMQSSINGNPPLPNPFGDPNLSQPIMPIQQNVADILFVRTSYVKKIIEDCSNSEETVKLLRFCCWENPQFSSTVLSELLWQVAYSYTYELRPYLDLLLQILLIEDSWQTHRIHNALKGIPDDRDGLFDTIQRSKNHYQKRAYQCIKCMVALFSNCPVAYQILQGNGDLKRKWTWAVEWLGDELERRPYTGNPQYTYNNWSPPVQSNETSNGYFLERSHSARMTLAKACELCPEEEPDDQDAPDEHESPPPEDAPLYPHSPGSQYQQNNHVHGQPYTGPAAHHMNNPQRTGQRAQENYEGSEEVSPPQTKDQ
Sequence of USP7 (Q93009 whole entry, looked up): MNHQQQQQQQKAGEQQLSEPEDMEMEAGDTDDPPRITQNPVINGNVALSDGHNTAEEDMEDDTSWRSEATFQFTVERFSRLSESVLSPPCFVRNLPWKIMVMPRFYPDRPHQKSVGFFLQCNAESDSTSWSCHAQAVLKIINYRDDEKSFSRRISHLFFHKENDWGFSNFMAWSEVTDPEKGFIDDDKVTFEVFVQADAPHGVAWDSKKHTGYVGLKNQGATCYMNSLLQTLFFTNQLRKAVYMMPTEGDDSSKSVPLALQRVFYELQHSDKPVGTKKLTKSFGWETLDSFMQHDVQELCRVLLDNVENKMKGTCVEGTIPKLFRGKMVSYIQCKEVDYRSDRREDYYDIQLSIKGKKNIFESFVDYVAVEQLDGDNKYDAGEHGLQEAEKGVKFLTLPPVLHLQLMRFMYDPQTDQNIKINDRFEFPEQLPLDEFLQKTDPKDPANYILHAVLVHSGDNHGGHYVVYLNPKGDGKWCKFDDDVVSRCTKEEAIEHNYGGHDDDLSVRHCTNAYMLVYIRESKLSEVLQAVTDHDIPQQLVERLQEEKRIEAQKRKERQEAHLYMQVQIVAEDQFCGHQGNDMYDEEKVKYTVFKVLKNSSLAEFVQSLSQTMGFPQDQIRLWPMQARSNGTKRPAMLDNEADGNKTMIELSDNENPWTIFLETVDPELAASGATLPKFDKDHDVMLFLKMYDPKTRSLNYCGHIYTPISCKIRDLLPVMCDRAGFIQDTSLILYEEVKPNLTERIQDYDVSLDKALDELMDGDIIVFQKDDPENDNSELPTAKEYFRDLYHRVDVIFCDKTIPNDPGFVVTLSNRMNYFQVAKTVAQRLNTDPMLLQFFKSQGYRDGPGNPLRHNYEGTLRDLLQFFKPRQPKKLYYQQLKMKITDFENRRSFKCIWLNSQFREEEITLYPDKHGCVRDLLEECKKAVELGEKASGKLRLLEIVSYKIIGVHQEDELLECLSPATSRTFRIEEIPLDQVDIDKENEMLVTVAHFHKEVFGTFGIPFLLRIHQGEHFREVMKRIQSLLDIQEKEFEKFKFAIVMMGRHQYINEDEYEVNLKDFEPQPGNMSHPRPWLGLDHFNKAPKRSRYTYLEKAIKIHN
Sequence of UniProt O00487 (O00487 whole entry): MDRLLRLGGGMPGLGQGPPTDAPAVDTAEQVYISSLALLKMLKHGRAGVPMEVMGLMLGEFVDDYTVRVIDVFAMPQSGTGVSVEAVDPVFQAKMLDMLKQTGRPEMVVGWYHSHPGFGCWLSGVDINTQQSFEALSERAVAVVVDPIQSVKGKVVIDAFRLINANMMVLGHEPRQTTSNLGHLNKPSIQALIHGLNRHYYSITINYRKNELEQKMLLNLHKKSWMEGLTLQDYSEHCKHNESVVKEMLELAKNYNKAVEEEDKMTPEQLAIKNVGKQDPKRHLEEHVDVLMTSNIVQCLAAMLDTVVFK

Compound	log2 ratio of Biotin-Ahx-Ub-VS probe labelling (USP42)	log2 ratio of Biotin-Ahx-Ub-VS probe labelling (USP46)	log2 ratio of Biotin-Ahx-Ub-VS probe labelling (USP47)	log2 ratio of Biotin-Ahx-Ub-VS probe labelling (USP48)	log2 ratio of Biotin-Ahx-Ub-VS probe labelling (USP5)	log2 ratio of Biotin-Ahx-Ub-VS probe labelling (USP54)	log2 ratio of Biotin-Ahx-Ub-VS probe labelling (USP7)	log2 ratio of Biotin-Ahx-Ub-VS probe labelling (USP8)	log2 ratio of Biotin-Ahx-Ub-VS probe labelling (USP9X)	log2 ratio of Biotin-Ahx-Ub-VS probe labelling (UniProt O00487)
Cc1conc1C1CN(C(=O)CCl)C1	0.317	-0.643	-0.971	-0.753	-0.555	1.02	-1.04 (active)	-0.915	-0.803	-0.115
O=C(CCl)Nc1cc2c(cc1Cl)OCCCO2	0.621	0.0317	-0.676	-0.438	0.232	-0.0568	-0.0845	-0.029	0.118	-0.147
CC1CCc2onc(CNC(=O)CCl)c2C1 (stereo not given)	0.0513	0.0919	-0.0836	0.185	0.386	0.0792	-0.00387	-0.212	-0.154	0.0127
O=C(CCl)N1CCCN(C(=O)c2ccc(Cl)cc2)CC1	-0.0422	-0.129	-0.76	-1.16 (active)	0.0155	0.842	-1.18 (active)	-0.354	-0.318	0.0259
